Experimental data taken from the supplement of paper PMC10849652.
About 8,800 targets were measured; listed, in parts, are those with a hit and a random draw of the rest. About 0.5% of all pairs of compound and target were hits.

Assays:
Assay in all cases: log2 fold change, soluble protein after heating vs DMSO (PISA); higher = thermal stabilisation; K562 lysate, 10 uM; active = over 0.2 and 3.5 SD of the protein, either way, in both replicates (recomputed)
ibrutinib = compound: C=CC(=O)N1CCC[C@@H](n2nc(-c3ccc(Oc4ccccc4)cc3)c3c(N)ncnc32)C1 [ibrutinib]
In short: (§1)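 Quantification was by TMTpro 16plex LC-MS/MS with equalised channel sums, applied to the supernatant after 21,000xg for 90 min. Samples were crude K562 extract at 1 mg/mL protein in PBS pH 7.4 with 1 mM MgCl2, treated with 10 μM compound for 30 min, heated for 3 min across 48°C-58°C, pooled and brought to 0.5% NP-40 at 4°C. Values are log-two fold changes in thermal stability relative to solvent controls, from duplicates.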

[1] = compound: CC(=O)c1cnc2ccc(-c3cc(Cl)c(O)c(Cl)c3)nc2c1N[C@H]1CC[C@H](CN(C)C)CC1
In short: as §1

ralimetinib = compound: CC(C)(C)Cn1c(N)nc2ccc(-c3[nH]c(C(C)(C)C)nc3-c3ccc(F)cc3)nc21 [ralimetinib]
In short: as §1

[2] = compound: CC(C)(O)CC(=O)NCCn1ccc2ncnc(Nc3ccc(Oc4cccc(C(F)(F)F)c4)c(Cl)c3)c21
In short: as §1

[3] = compound: CC(C)C1=C2N=C(C=C(N2N=C1)NCC3=CC=CC=C3)NCCCCCCN
In short: as §1

[4] = compound: CC1=C(C(CC(=O)N1)C2=CC=C(C=C2)C(F)(F)F)C(=O)NC3=C(C=C4C(=C3)C=NN4)F
In short: as §1

[5] = compound: CC1=C(C2=C(C=C1)C(=O)C3=CC=CC=C3N2CCCN)C
In short: as §1

[6] = compound: CC1=C(C=C(C=C1)NC(=O)C2=CC(=CC=C2)C(C)(C)C#N)NC3=CC4=C(C=C3)N=CN(C4=O)C
In short: as §1

[7] = compound: CC1=C(C=C(C=C1)NC(=O)C2=CC(=CC=C2)N(C)C)NC(=O)C3=CC=C(C=C3)O
In short: as §1

[8] = compound: CC1=CC=C(C=C1)SC2=C3C=C(SC3=CN=C2)C(=O)N
In short: as §1

vemurafenib = compound: CCCS(=O)(=O)Nc1ccc(F)c(C(=O)c2c[nH]c3ncc(-c4ccc(Cl)cc4)cc23)c1F [vemurafenib]
In short: as §1

[9] = compound: CCCS(=O)(=O)Nc1ccc(F)c(C(=O)c2c[nH]c3ncc(Cl)cc23)c1F
In short: as §1

barasertib = compound: CCN(CCCOc1ccc2c(Nc3cc(CC(=O)Nc4cccc(F)c4)[nH]n3)ncnc2c1)CCOP(=O)(O)O [barasertib]
In short: as §1

[10] = compound: CC[C@@H]1C(=O)N(C)c2cnc(Nc3ccc(C(=O)NC4CCN(C)CC4)cc3OC)nc2N1C1CCCC1
In short: as §1

volasertib = compound: CC[C@@H]1C(=O)N(C)c2cnc(Nc3ccc(C(=O)N[C@H]4CC[C@H](N5CCN(CC6CC6)CC5)CC4)cc3OC)nc2N1C(C)C [volasertib]
In short: as §1

[11] = compound: CCn1c(C(=O)N(C2CC2)C2CC2)cc2c3c(ncn3C)c(Nc3cc(C)n(C)n3)nc21
In short: as §1

[12] = compound: CCn1cc(-c2ccnc3[nH]c(-c4cccc(CN(C)C)c4)cc23)c(-c2ccc(NC(=O)N(C)C)cc2)n1
In short: as §1

[13] = compound: CN1CCC(CNc2ccc3ncc(-c4cccc(OC(F)(F)F)c4)n3n2)CC1
In short: as §1

saracatinib = compound: CN1CCN(CCOc2cc(OC3CCOCC3)c3c(Nc4c(Cl)ccc5c4OCO5)ncnc3c2)CC1 [saracatinib]
In short: as §1

sotrastaurin = compound: CN1CCN(c2nc(C3=C(c4c[nH]c5ccccc45)C(=O)NC3=O)c3ccccc3n2)CC1 [sotrastaurin]
In short: as §1

Measured: log2 fold change

SRRT (UniProt Q9BXP5)
Sequence of UniProt Q9BXP5 (Q9BXP5 whole entry, looked up): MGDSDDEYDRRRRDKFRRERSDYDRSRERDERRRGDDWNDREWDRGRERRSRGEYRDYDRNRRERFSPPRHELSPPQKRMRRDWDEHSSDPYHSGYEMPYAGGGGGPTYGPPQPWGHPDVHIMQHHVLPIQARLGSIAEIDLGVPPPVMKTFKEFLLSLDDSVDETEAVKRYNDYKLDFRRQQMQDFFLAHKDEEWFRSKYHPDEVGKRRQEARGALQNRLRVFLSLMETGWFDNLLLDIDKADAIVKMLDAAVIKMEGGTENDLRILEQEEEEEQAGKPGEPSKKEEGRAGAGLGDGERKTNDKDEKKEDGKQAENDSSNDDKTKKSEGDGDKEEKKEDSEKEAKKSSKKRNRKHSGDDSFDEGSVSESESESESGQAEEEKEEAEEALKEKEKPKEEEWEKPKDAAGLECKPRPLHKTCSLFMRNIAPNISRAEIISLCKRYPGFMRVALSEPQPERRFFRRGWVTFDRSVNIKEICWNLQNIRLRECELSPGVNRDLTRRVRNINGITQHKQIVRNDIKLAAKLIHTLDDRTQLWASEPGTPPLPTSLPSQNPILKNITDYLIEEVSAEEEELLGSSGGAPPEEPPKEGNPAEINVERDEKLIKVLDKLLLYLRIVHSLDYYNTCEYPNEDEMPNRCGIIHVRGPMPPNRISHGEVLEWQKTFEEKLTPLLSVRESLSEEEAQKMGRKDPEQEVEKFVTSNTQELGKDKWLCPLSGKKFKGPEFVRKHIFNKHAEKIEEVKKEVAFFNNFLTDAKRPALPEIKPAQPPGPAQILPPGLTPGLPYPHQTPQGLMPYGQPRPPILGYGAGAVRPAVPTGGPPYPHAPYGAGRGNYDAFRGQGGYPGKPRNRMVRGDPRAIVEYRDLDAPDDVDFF
inactive: ibrutinib 0.013 | [1] 0 | ralimetinib 0.026 | [2] 0.006 | [3] -0.01 | [4] -0.024 | [5] -0.012 | [6] -0.008 | [7] 0.043 | [8] -0.001 | vemurafenib 0.012 | [9] 0.012 | barasertib -0.008 | [10] -0.039 | volasertib -0.08 | [11] 0.042 | [12] 0.061 | [13] -0.1 | saracatinib -0.016 | sotrastaurin 0.02

SUZ12 (UniProt Q15022)
Sequence of UniProt Q15022 (Q15022 whole entry, looked up): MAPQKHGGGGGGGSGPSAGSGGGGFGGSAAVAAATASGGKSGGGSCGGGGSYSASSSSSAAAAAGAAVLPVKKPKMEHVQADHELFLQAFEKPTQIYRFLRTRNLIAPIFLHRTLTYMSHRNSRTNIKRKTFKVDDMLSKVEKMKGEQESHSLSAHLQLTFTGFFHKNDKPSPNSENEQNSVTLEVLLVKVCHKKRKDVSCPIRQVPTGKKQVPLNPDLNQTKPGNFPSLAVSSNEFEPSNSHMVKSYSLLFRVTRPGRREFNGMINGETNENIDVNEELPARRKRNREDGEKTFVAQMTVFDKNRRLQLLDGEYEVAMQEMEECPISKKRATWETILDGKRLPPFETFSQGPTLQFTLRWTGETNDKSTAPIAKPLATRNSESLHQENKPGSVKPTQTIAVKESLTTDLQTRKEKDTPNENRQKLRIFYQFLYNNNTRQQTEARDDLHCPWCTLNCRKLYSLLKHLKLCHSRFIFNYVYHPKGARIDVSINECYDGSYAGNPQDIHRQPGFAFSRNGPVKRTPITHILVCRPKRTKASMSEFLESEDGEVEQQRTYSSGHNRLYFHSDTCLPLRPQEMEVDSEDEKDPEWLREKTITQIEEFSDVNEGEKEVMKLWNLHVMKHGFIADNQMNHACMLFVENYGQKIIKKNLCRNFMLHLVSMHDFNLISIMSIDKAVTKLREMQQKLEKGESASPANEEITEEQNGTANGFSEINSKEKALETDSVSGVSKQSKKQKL
active: [6] 0.289
inactive: ibrutinib -0.043 | [1] 0.013 | ralimetinib 0.003 | [2] -0.036 | [3] 0.007 | [4] -0.023 | [5] -0.09 | [7] 0.048 | [8] -0.01 | vemurafenib 0.012 | [9] 0.022 | barasertib -0.012 | [10] 0.024 | volasertib -0.001 | [11] 0.012 | [12] -0.026 | [13] -0.002 | saracatinib -0.019 | sotrastaurin 0

TAF9 (UniProt Q16594)
Sequence of UniProt Q16594 (Q16594 whole entry, looked up): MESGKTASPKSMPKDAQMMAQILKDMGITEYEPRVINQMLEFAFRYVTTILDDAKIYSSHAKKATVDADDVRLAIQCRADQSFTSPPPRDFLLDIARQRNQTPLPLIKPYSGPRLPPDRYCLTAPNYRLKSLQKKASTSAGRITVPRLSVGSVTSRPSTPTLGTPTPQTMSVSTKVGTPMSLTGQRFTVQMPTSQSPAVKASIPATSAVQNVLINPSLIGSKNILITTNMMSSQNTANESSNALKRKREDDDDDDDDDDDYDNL
inactive: ibrutinib -0.028 | [1] 0.044 | ralimetinib 0.033 | [2] -0.057 | [3] 0.032 | [4] 0.015 | [5] 0.019 | [6] 0.027 | [7] 0.101 | [8] -0.023 | vemurafenib -0.028 | [9] -0.092 | barasertib -0.001 | [10] -0.031 | volasertib 0.063 | [11] 0.002 | [13] -0.006 | saracatinib 0.056 | sotrastaurin -0.001
active: [12] 0.238

SRPK1 (UniProt Q96SB4)
Sequence of UniProt Q96SB4 (Q96SB4 whole entry, looked up): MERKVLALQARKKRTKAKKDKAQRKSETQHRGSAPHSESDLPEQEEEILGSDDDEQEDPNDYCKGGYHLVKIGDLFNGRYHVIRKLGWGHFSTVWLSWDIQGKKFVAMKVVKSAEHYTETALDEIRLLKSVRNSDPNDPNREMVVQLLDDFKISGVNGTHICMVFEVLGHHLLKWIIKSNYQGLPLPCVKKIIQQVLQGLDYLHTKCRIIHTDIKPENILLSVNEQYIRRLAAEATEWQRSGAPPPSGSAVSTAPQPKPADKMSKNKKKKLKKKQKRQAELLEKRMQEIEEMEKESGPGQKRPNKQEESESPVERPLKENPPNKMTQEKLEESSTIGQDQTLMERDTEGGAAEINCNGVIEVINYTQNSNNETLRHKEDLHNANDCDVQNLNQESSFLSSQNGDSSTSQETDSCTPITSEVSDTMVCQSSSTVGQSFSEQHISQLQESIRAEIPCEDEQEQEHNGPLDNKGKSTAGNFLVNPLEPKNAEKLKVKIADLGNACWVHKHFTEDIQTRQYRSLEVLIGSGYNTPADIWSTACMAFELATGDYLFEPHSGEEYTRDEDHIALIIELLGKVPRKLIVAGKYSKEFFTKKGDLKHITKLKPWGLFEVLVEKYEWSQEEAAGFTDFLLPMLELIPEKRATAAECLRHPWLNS
inactive: ibrutinib 0.031 | [1] 0.008 | ralimetinib -0.004 | [2] -0.001 | [3] -0.005 | [4] -0.004 | [5] -0.018 | [6] 0.006 | [7] -0.029 | [8] 0.011 | vemurafenib 0.003 | [9] 0.029 | barasertib -0.014 | [10] 0.093 | volasertib -0.01 | [11] 0.008 | [12] 0.055 | [13] -0.072 | saracatinib 0.012 | sotrastaurin 0.021

SPAG5 (UniProt Q96R06)
Sequence of UniProt Q96R06 (Q96R06 whole entry, looked up): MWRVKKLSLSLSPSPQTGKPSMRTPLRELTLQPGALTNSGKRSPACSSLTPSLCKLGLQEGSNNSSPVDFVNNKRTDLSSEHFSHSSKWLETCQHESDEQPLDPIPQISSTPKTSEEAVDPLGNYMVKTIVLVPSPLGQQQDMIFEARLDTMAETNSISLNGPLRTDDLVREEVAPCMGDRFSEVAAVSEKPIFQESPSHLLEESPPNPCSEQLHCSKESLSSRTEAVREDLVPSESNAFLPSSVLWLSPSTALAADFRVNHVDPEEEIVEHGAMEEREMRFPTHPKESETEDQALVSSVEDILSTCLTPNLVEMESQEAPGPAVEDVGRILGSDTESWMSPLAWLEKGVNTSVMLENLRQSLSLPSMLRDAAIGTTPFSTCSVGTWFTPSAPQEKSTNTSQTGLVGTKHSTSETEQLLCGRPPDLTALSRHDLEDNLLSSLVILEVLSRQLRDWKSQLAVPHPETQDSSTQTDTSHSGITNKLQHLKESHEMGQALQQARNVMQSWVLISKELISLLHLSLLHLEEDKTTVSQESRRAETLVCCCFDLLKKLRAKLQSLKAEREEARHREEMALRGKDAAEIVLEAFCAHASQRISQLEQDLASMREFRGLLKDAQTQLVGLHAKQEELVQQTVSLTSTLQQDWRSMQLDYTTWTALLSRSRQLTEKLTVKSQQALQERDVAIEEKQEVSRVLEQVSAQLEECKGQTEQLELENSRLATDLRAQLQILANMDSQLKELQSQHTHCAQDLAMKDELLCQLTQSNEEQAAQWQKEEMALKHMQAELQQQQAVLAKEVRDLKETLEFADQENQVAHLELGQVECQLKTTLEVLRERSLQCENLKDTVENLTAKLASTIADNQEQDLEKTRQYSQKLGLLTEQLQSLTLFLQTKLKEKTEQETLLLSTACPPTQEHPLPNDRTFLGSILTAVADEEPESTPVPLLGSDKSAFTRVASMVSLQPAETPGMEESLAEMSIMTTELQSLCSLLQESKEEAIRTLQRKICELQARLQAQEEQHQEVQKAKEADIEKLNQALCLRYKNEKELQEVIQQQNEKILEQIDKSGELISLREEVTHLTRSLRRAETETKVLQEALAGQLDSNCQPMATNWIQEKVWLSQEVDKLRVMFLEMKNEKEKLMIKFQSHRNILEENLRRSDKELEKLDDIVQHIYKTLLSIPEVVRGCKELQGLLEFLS
inactive: ibrutinib -0.005 | [1] 0.039 | ralimetinib -0.001 | [2] 0.017 | [3] -0.013 | [4] 0.03 | [5] -0.024 | [6] -0.024 | [7] 0.008 | [8] -0.005 | vemurafenib -0.007 | [9] 0.04 | barasertib 0.025 | [10] -0.016 | volasertib -0.004 | [11] -0.01 | [12] -0.004 | [13] -0.174 | saracatinib 0.004 | sotrastaurin 0.009

SP1 (UniProt P08047)
Sequence of UniProt P08047 (P08047 whole entry, looked up): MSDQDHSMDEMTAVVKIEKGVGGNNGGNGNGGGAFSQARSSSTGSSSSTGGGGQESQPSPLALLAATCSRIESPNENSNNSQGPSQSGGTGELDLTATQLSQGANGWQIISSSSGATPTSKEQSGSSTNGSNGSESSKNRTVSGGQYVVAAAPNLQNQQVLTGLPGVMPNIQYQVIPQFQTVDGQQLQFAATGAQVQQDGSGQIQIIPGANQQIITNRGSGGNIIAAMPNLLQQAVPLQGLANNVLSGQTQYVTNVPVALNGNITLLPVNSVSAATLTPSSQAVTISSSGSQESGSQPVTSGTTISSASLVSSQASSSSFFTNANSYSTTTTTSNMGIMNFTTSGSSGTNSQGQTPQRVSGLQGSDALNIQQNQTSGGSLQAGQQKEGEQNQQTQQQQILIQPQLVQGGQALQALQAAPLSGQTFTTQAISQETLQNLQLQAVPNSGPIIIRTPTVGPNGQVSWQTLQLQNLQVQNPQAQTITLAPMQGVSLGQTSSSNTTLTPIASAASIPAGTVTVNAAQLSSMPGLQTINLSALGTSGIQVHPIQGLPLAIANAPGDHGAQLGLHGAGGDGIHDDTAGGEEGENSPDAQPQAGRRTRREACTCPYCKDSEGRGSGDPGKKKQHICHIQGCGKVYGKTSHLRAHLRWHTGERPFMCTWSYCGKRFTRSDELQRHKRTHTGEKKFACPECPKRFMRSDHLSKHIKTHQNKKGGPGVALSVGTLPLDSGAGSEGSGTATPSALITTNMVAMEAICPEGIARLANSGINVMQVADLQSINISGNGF
inactive: ibrutinib 0.04 | [1] 0.017 | ralimetinib -0.018 | [2] -0.049 | [3] -0.103 | [4] -0.013 | [5] 0.061 | [6] 0.22 | [7] 0.017 | [8] -0.027 | vemurafenib -0.115 | [9] 0.056 | barasertib 0.045 | [10] 0.015 | volasertib 0.043 | [11] -0.008 | [12] -0.061 | [13] 0.019 | saracatinib 0.037 | sotrastaurin -0.154

SRSF2 (UniProt Q01130)
Sequence of UniProt Q01130 (Q01130 whole entry, looked up): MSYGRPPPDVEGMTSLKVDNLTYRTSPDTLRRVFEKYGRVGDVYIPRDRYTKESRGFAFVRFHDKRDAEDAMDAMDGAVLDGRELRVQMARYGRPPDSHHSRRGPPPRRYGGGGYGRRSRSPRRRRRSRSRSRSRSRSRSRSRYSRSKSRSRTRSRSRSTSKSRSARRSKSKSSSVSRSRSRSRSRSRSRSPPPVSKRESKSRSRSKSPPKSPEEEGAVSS
inactive: ibrutinib 0.021 | [1] -0.009 | ralimetinib 0.034 | [2] -0.065 | [3] -0.013 | [4] -0.021 | [5] -0.015 | [6] 0.016 | [7] 0.028 | [8] -0.018 | vemurafenib -0.001 | [9] -0.014 | barasertib -0.007 | [10] 0.02 | volasertib 0.002 | [11] -0.065 | [12] -0.232 | [13] 0.153 | saracatinib 0.033 | sotrastaurin 0.024

STK36 (UniProt Q9NRP7)
inactive: ibrutinib 0.019 | [1] -0.182 | ralimetinib -0.087 | [2] -0.416 | [3] 0.071 | [4] -0.058 | [5] -0.176 | [6] 0.408 | [7] -0.004 | [8] -0.097 | vemurafenib 0.188 | [9] 0.038 | barasertib -0.073 | [10] 0.302 | volasertib 0.01 | [11] -0.445 | [12] -0.532 | [13] 0.442 | saracatinib 0.077 | sotrastaurin -0.072
